{"source": "PubChem BioAssay AID1851", "about": "(National Center for Advancing Translational Sciences (NCATS), 2009)", "note": "Values joined by “and” are separate entries in the source; they are usually repeats but may differ in a detail not shown here. Identical values can stand only once. The whole screen tested about 16,000 compounds, of which about 5,700 (36%) were called active. Roughly 24% stayed inconclusive and do not appear here. Calls follow the shape of the dose curve; as a rule, active = well fitted curve in the direction sought with a large enough effect; inconclusive = small, poorly fitted or top-dose-only effect, or effect the other way; inactive = no such curve, though single readings can be large or run the other way. This is one part of the list. Peptide text beside a SMILES is read from it. * marks the point of attachment. Cbz = O=C(OCc1ccccc1)*", "data": [{"biological_target": "Cytochrome P450 1A2 (Homo sapiens) (UniProt P05177)", "sequence (P05177 whole entry, looked up)": "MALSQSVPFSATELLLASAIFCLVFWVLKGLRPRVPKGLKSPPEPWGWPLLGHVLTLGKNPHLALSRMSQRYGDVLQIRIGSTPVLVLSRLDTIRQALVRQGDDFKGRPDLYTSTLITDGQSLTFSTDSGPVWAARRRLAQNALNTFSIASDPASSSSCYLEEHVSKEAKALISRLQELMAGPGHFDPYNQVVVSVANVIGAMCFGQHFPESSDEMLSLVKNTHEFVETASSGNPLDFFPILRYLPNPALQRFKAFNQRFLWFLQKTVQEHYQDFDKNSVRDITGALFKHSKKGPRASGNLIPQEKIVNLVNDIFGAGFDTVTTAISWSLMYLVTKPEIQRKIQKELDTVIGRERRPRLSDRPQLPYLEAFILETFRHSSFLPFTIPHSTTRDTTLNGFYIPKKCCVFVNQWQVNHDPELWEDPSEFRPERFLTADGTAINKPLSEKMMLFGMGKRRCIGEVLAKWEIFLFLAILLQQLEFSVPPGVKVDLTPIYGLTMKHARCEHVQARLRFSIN", "assay": "Cytochrome panel assay with activity outcomes; as to activity, negative = inhibition: % is scaled to controls: 0 for no effect and ±100 for the full control effect", "details": "recombinant CYP, pro-luciferin dealkylation, luminescence, p450-cyp1a2; series mostly up to 57.1 µM", "values": [{"molecule": "CC1=NN(c2ccc(S(=O)(=O)O)cc2)C(=O)/C1=C\\c1ccc(Cl)cc1", "activity, negative = inhibition": "-8.89% [at 2.29 µM] (inactive)"}, {"molecule": "Cc1ccc(NC(=S)NCCN2CCOCC2)cc1C", "AC50": "inactive"}, {"molecule": "Cc1nn(C)c(Cl)c1NC(=O)OCc1ccc(Cl)cc1Cl", "AC50": "5.01 µM (active)"}, {"molecule": "ON(CCc1ccncc1)Cc1ccccc1", "AC50": "1 µM (active)"}, {"molecule": "CCCn1c(=O)c2[nH]c(-c3ccccc3)nc2n(CCC)c1=O", "AC50": "0.0794 µM (active)"}, {"molecule": "CC(=O)Nc1ccc(Sc2ncccc2C(=O)Nc2ccc(F)cc2)cn1", "AC50": "inactive"}, {"molecule": "FC(F)(F)c1cnc(/C=C/Nc2ccccc2Cl)c(Cl)c1", "AC50": "1.41 µM (active)"}, {"molecule": "CCCCNC(=O)NS(=O)(=O)c1ccc(C(=O)OC(C)C)o1", "AC50": "inactive"}, {"molecule": "O=C(O)CSCNC(=O)CC12CC3CC(CC(C3)C1)C2", "AC50": "inactive"}, {"molecule": "COC(=O)N1CCC2(CCCN(C(=O)Nc3cccc(F)c3)C2)CC1", "AC50": "inactive"}, {"molecule": "C/C=C\\C[C@H](C)[C@H](O)[C@H]1C(=O)N[C@@H](CC)C(=O)N(C)CC(=O)N(C)[C@@H](CC(C)C)C(=O)N[C@@H](C(C)C)C(=O)N(C)[C@@H](CC(C)C)C(=O)N[C@@H](C)C(=O)N[C@@H](C)C(=O)N(C)[C@@H](CC(C)C)C(=O)N(C)[C@@H](CC(C)C)C(=O)N(C)[C@@H](C(C)C)C(=O)N1C", "AC50": "inactive"}, {"molecule": "Cn1c(=O)n(C)c2cc(/C=N/n3cnnc3)ccc21", "AC50": "6.31 µM (active)"}, {"molecule": "Cc1ccc(C(=O)O)cc1N1C(=O)c2cccc3cc(Br)cc(c23)C1=O", "AC50": "inactive"}, {"molecule": "C[C@H]1CC[C@H]2C(=O)N3[C@H](c4ccc(Br)cc4)[C@@H](C)CC[C@H]3C(=O)N2[C@@H]1c1ccc(Br)cc1", "activity, negative = inhibition": "-10.6% [at 11.4 µM] (inactive)"}, {"molecule": "Clc1ccc(CSc2nnc(-c3sccc3-n3cccc3)o2)cc1", "AC50": "2.82 µM (active)"}, {"molecule": "Clc1ccccc1C(Nc1cnccn1)Nc1cnccn1", "activity, negative = inhibition": "-18% [at 2.29 µM] (inactive)"}, {"molecule": "CO[C@@]12C[C@@H](COC(=O)c3cncc(Br)c3)CN(C)[C@H]1Cc1cn(C)c3cccc2c13", "AC50": "5.01 µM (active)"}, {"molecule": "Cn1c(=O)c(-c2ccc(F)cc2)nc2cncnc21", "AC50": "0.158 µM (active)"}, {"molecule": "COc1ccc(NC(=O)N2CC3(CCN(C(=O)c4c(C)noc4C)CC3)C2)cc1", "AC50": "inactive"}, {"molecule": "CCOC(=O)c1cnc(SCCc2ccccc2)nc1N", "AC50": "25.1 µM (active)"}, {"molecule": "O=C(c1cc(C(F)(F)F)cc(C(F)(F)F)c1)N1CCC2(CC1)CN(c1ccccc1)C2", "AC50": "inactive"}, {"molecule": "Cn1ccc2cc3c(cc21)CCN3C(=O)Nc1cccnc1", "AC50": "25.1 nM (active) and 3.98 nM (active)"}, {"molecule": "COc1ccc(C(=O)NC(=S)NC(C)(C)C)cc1Br", "AC50": "0.562 µM (active)"}, {"molecule": "C[C@@H]1O[C@@H](n2cc(F)c(=O)[nH]c2=O)[C@H](O)[C@@H]1O", "AC50": "inactive"}, {"molecule": "O=C(COC(=O)c1cccnc1Cl)c1ccccc1", "AC50": "11.2 µM (active)"}, {"molecule": "O=C(O)C/C(=C\\c1ccco1)C(=O)O", "activity, negative = inhibition": "-11.8% [at 2.29 µM] (inactive)"}, {"molecule": "CCN1C(=O)[C@H]2[C@H]3[C@H](O)[C@H](O)C/C(=N/O[C@@H]4O[C@H](COC(C)=O)[C@@H](OC(C)=O)[C@H](OC(C)=O)[C@H]4OC(C)=O)[C@@H]3CC[C@@H]2C1=O", "activity, negative = inhibition": "-2.53% [at 11.4 µM] (inactive)"}, {"molecule": "C[C@H](NC(=O)Cn1cncn1)c1ccccc1", "AC50": "inactive"}, {"molecule": "CCCC(=O)n1nc(-c2cccnc2)nc1N", "AC50": "5.01 µM (active)"}, {"molecule": "Cc1c(C)c2c(c(C)c1O)CC[C@@](C)(CCC[C@@H](C)CCC[C@@H](C)CCCC(C)C)O2", "AC50": "inactive"}, {"molecule": "COC(=O)CCC(NC(=O)OCc1ccccc1)C(=O)NC(CC(C)C)C(=O)OC", "note": "(stereo not drawn) (Cbz-Glu(OMe)-Leu-OMe; configuration not given here)", "AC50": "inactive"}, {"molecule": "COC(=O)N1CC(=O)N(OC)C1c1ccc(Cl)cc1Cl", "note": "(stereo not drawn)", "AC50": "inactive"}, {"molecule": "COc1ccc(N2C(=O)NC3CC2(C)Oc2ccccc23)cc1OC", "note": "(stereo not drawn)", "AC50": "inactive"}, {"molecule": "O=C(NCC1COc2ccccc2O1)C1C2C=CC3(CN(Cc4cccs4)C(=O)C13)O2", "note": "(stereo not drawn)", "AC50": "inactive"}, {"molecule": "Cc1ccccc1-c1ccc2ncnc(NC3CC3)c2c1", "AC50": "0.126 µM (active)"}, {"molecule": "c1ccc(SCCc2ccncc2)cc1", "AC50": "447 nM (active) and 200 nM (active)"}, {"molecule": "Cn1cccc1C(=O)N1CCC2(CCCN(c3cccc(-c4ccccc4)c3)C2)CC1", "AC50": "15.8 µM (active)"}, {"molecule": "Cc1ccnc(NS(=O)(=O)c2ccc(NC(=O)C3CCCNC3=O)cc2)n1", "note": "(stereo not drawn)", "AC50": "inactive"}, {"molecule": "CN(C)c1ncc2nc(-c3ccc(F)cc3)c(=O)n(C[C@H]3CCCO3)c2n1", "AC50": "2.51 µM (active)"}, {"molecule": "CC(C)(C)N1C(=O)[C@H]2[C@H]3[C@H](O)[C@H](O)C/C(=N/OC[C@@H](O)COCc4ccco4)[C@@H]3CC[C@@H]2C1=O", "activity, negative = inhibition": "4.56% [at 11.4 µM] (inactive)"}, {"molecule": "O=S(=O)(c1ccccc1)N1CCC2(CCCN(c3cccc(-c4ccccc4)c3)C2)CC1", "AC50": "inactive"}, {"molecule": "CC(=O)COc1ccc2c(C)c(C)c(=O)oc2c1", "AC50": "1 µM (active)"}, {"molecule": "CCCCCCCCCCCCC/C=C\\[C@@H](O)[C@H](CO)NC(C)=O", "AC50": "20 µM (active)"}, {"molecule": "O=S(=O)(c1ccccc1)N1CCN(c2cc(-c3ccccc3)nc3ncnn23)CC1", "AC50": "0.794 µM (active)"}, {"molecule": "Cc1cccc(C)c1NC(=O)/C(C#N)=C/c1cccs1", "AC50": "12.6 µM (active)"}, {"molecule": "Cc1n[nH]c(=S)n1/N=C/c1ccccc1OCc1ccc(Cl)cc1", "AC50": "1.58 µM (active)"}, {"molecule": "CC1CCN(c2ccccc2NC(=S)NC(=O)c2cccs2)CC1", "AC50": "7.08 µM (active)"}, {"molecule": "O=C(Oc1ccccc1)N1CCC2(CC1)CN(c1ccccn1)C2", "AC50": "inactive"}, {"molecule": "O=C(O)CN(CCOCCOCCN(CC(=O)O)CC(=O)O)CC(=O)O", "AC50": "inactive"}, {"molecule": "COc1ccccc1CNc1ccnc(-c2ccoc2)n1", "AC50": "1.58 µM (active)"}, {"molecule": "COc1ccc(-c2csc(N3C(=N)SCC3=O)n2)cc1", "AC50": "0.631 µM (active)"}, {"molecule": "CN(C)c1ccc(-c2cncnc2Nc2ccc(F)cc2)cc1", "AC50": "0.501 µM (active)"}, {"molecule": "O=C(COc1ccc2ccccc2c1)N1CCN(C(=O)c2cccnc2)CC1", "AC50": "inactive"}, {"molecule": "CCCN1C2=NCCCN2c2ccccc21", "AC50": "inactive"}, {"molecule": "c1cncc(-c2cncnc2-n2ccnc2)c1", "AC50": "20 µM (active)"}, {"molecule": "O=S(=O)(Nc1ccc(Cc2ccncc2)cc1)c1ccc(Cl)c(Cl)c1", "AC50": "0.126 µM (active)"}, {"molecule": "C=CCNCCCCOc1c(Cl)cc(C)cc1Br", "AC50": "0.2 µM (active)"}, {"molecule": "COc1ncc2ncc(=O)n(C)c2n1", "AC50": "12.6 µM (active)"}]}]}
